Hits are enriched below; roughly 3.2% of the tested compounds scored in any of these assays.
MsrA act: activators of bovine methionine sulfoxide reductase A; purified bovine MsrA, absorbance read-out; activation, % at 10.6 µM; 0.3% of 360,000 active; AID 602163; in the data active = activation above about 7.5%;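 also: 0% = vehicle and 100% = reference activator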
rCAG binder: r(CAG) repeat RNA binding; 1.3% of 370,000 active; AID 651821; inhibition, % at 3 µM; TO-PRO-1 dye displacement fluorescence;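 active = inhibition above the plate cutoff, the mean of all test compounds on that plate plus 3 SD, cut at about 35% in these data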;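 also: 0% = DMSO alone and 100% = 100 µM mitoxantrone as full dye displacement; higher means more dye released from RNA so lower well fluorescence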
HGIII-sPLA2 inh: Inhibits HGIII-sPLA2 liposome hydrolysis, primary screen. QFRET BODIPY PC-A2 liposome hydrolysis, fluorescence. 0.56% of 370,000 active. Q9NZ20. inhibition, % at 12.2 µM;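 active = inhibition above mean plus 3 SD of compounds lying within the high and low control bounds, cut at about 19% in these data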;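 also: 0% = median of test compound wells and 100% = no enzyme DMSO wells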
Target sequence (Q9NZ20 whole entry, looked up): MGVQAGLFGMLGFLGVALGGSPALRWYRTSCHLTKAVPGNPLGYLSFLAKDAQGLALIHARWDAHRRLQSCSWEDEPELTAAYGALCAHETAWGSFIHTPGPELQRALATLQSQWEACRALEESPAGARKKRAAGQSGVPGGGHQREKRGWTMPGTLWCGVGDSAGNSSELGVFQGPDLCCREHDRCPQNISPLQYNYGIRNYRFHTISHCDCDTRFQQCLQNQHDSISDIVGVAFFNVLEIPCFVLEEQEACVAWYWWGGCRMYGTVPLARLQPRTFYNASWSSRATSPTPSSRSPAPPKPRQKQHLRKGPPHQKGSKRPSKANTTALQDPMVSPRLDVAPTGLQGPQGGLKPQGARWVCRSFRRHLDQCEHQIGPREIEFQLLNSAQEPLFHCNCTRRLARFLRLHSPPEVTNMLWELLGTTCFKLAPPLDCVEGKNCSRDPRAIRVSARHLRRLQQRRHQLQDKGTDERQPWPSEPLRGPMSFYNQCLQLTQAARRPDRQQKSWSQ
MsrA inhibitor: inhibits bovine methionine sulfoxide reductase A | purified bovine MsrA, absorbance read-out | inhibition, % at 15.5 µM | 0.75% of 360,000 active; in the data active = inhibition above about 4.5%;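 also: 0% = vehicle wells with enzyme and 100% = reference inhibitor wells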
PG9 Ab binder: PG9 antibody binding by small molecule; TR-FRET gp120-PG9 antibody binding; inhibition, % at 6.7 µM; 0.43% of 360,000 active; AID 624416; in the data active = inhibition above about 8.5%
* marks the source's active call; other numbers are inactive results; · = not tested or not shown.

SMILES | MsrA act | rCAG binder | HGIII-sPLA2 inh | MsrA inhibitor | PG9 Ab binder
Cc1cc(N)ncc1[N+](=O)[O-] | -7 | -1 | 11 | 4.6* | -1
Oc1ccc(N=Cc2ccc(-c3cccs3)s2)cc1 | -9 | 22 | -1 | 5.2* | -21
C/C(=N\Nc1cc(-c2ccccc2)nc(-c2ccc(Br)cc2)n1)c1cccc(N)c1 | -12 | 43* | 4 | 2 | -2
Cc1ccc(C(=O)N/C(=C\c2ccc3c(c2)OCO3)C(=O)Nc2ccc(C(=O)O)cc2)cc1 | -7 | 26 | -8 | 4.6* | 1
O=C(N/N=C/c1cc(Br)c(O)c(Br)c1)c1cccnc1 | -4 | 3 | -1 | 4 | -6
COC(=O)CCC(C)C1CCC2C3CCC4CC(O)CCC4(C)C3CC(O)C12C (centres undefined) | 3 | -5 | -23 | 2 | -2
O=C(NCc1cccnc1)OC1CC2CC1[C@H]1CCCCN1C2=O (some centres undefined) | -13 | 0 | 7 | 1 | -2
COc1cc(/C=C2\SC(=O)N(c3ccc(Cl)cc3)C2=O)cc([N+](=O)[O-])c1O | -5 | 34 | -8 | 7.1* | -3
O=C1N/C(=N/N=C/c2ccco2)SC1Cc1ccccc1 (centres undefined) | -4 | 7 | -6 | 4.6* | -2
CC(=O)c1ccc2c(c1)C1C=CCC1C(C(=O)O)N2 (centres undefined) | -4 | 96* | -11 | 4 | 2
Cc1ccc(C(=O)C2=C(O)C(=O)N(CCCn3ccnc3)C2c2ccc(OC(C)C)cc2)o1 (centres undefined) | -7 | 4 | -12 | 1 | 41*
CCC(C(=O)Nc1ccccc1N1CCCC1)c1cccc(OC)c1 (centres undefined) | · | 1 | 1 | · | ·
CCN(CC)C(=O)CC[C@H]1CC[C@]2(CCCN(C(=O)c3cccnc3)C2)O1 | · | 0 | 2 | · | ·
Cc1ccc(Cc2nnc(SCC(=O)Nc3c(C)cccc3C)[nH]c2=O)cc1 | -4 | 15 | -3 | -1 | 2
COC(=O)C1CN(Cc2cn(CCC3OCCO3)nn2)CCS(=O)(=O)N1Cc1ccc(OC)cc1 (centres undefined) | · | -1 | 7 | · | ·
COc1ccc(Cl)cc1-n1c(=S)sc2c(=O)[nH]c(SCC(=O)C(C)(C)C)nc21 | -5 | 84* | -39 | 0 | -1
C1CCN(c2nc3nonc3nc2N2CCCC2)C1 | -4 | 1 | 3 | 5.1* | 1
COc1cc(/C=C/C(=O)c2ccc(NS(=O)(=O)c3ccc(C)cc3)cc2)cc(OC)c1O | -4 | 47* | -21 | 4 | 1
COc1cc(-n2c(C)nc3cc(C(=O)N4CCN(C(C)=O)CC4)ccc32)cc(OC)c1OC | · | 4 | 4 | · | ·
Cc1c(C(=O)Nc2ccc(S(=O)(=O)Nc3ncccn3)cc2)oc2ccccc12 | -2 | 20 | -6 | 2 | 3
Cc1ccc(NC(=O)C2CCN(c3nnc(-n4cccc4)s3)CC2)cc1C | · | 12 | -2 | · | ·
Cc1nn(C)c(C)c1NC(=O)CCSc1nc(-c2ccco2)cc(C(F)(F)F)n1 | 0 | 3 | 4 | 0 | -1
Cc1ccc(C)n1-c1sc2c(c1C(=O)O)CCCC2 | -2 | 35* | -7 | 0 | -2
Cn1c(=O)c(=O)n(C)c2cc([N+](=O)[O-])c([N+](=O)[O-])cc21 | 2 | -1 | 4 | 5.1* | 0
CCCCNC(=O)C[C@H]1C[C@@]2(C(=O)OC)C(=C[C@H](COCc3ccccc3)O[C@@H]2C)N(Cc2ccco2)C1=O | · | 1 | 1 | · | ·
SMILES | MsrA act | rCAG binder | HGIII-sPLA2 inh | MsrA inhibitor | PG9 Ab binder
COc1cc2nc(NC(=O)c3ccccc3)sc(=O)c2cc1OC | -13 | 3 | 0 | 0 | 25*
COC(=O)[C@]12C[C@H](CC(=O)NCCC(C)C)C(=O)N(Cc3cccc4ccccc34)C1=C[C@H](C(C)C)O[C@@H]2C1CC1 | · | 0 | -3 | · | ·
Cc1cccc(NC(=O)[C@H]2CC(=O)O[C@@H]2c2ccccc2)c1C | · | 0 | 6 | · | ·
Nc1nnc(CC(=O)N/N=C/c2ccc(-c3ccc(F)cc3)o2)s1 | -3 | 6 | -18 | 6.1* | -3
Cn1cccc1/C=N/n1c(-c2ccco2)n[nH]c1=S | -1 | 4 | 16 | 0 | -2
CCN(CC)c1ccc(C2N(C(=O)N3CCOCC3)CCN2S(=O)(=O)c2ccc(C)cc2)cc1 (centres undefined) | -12 | -3 | 3 | 4.6* | 1
Cc1ccc(S(=O)(=O)Nc2nc3ccccc3nc2NCC2CCCO2)cc1C (centres undefined) | -4 | 42* | -25 | 1 | -1
COc1ccc2ccccc2c1/C=N/NC(=O)c1ccc(C)nc1 | -3 | -1 | -5 | 2 | -6
O=C(Oc1cc2oc(=O)cc(-c3ccccc3)c2cc1Cl)C1CCCCC1 | -2 | 6 | 5 | 18* | 0
CN(C)Cc1csc(Nc2ccc(C(=O)c3ccccc3)cc2)n1 | 2 | 3 | -12 | 3 | 1
COc1ccc(/C=N/N=C/c2ccc(OC)c(O)c2)cc1O | -5 | 2 | -9 | 7.1* | -1
CCOC(=O)Cc1csc(NC(=O)c2cc(=O)c3ccccc3o2)n1 | -15 | 4 | 4 | 3 | -1
CC(=O)c1ccc(N2CCN(C(=O)C(=O)c3c(C)[nH]c4ccccc34)CC2)cc1 | -6 | 5 | -11 | 4.6* | -3
O=C(O)c1cccc(Nc2nc(-c3ccc([N+](=O)[O-])cc3)nc3ccccc23)c1 | -1 | 2 | 9 | 1 | 0
S=C1Cc2ccccc2N1 | 26* | 44* | 19 | -1 | 0
CC1(C)Cc2c(c(=S)nc(-c3ccccc3)n2CCN2CCOCC2)CO1 | -4 | -2 | 4 | 4.6* | -3
COc1cccc(-c2sc3ccc(OC)cc3c2C#CC2(O)CCCCC2)c1 | -5 | 12 | -27 | 4.7* | 0
CC(=O)N1CCc2c(sc(NC(=O)c3cccc(N4C(=O)CCC4=O)c3)c2C(N)=O)C1 | -3 | 11 | 0 | 4.8* | -1
Cc1ccc(S(=O)(=O)N2CC3(COC(C)(C)OC3)C[C@H]2CON2C(C)(C)CCCC2(C)C)cc1 | · | · | -2 | · | ·
O=C(OCc1ccccc1)c1ccc(NCc2cc(O)ccc2O)cc1 | -3 | 12 | 26* | 0 | -2
Cc1csc(NC(=O)/C=C/c2ccc3c(c2)OCO3)n1 | -9 | 6 | 3 | 4.6* | -1
Cc1cccc(/C=N/n2c(-c3ccco3)n[nH]c2=S)c1 | -1 | 3 | 16 | 1 | 2
COC(=O)[C@]1(C#N)CC(=O)N(C)[C@@H]1c1ccccc1 | · | 3 | 5 | · | ·
S=c1[nH]nc(-c2cc(-c3ccccc3)n[nH]2)n1/N=C/c1ccccc1 | -2 | 28 | 14 | -1 | 1
CC(=O)c1ccc(NC(=O)CSc2nc3[nH]ncc3c(=O)[nH]2)cc1 | -7 | 3 | 7 | 0 | 41*
CCCCNC(=S)N/N=C/c1ccc(C#N)cc1 | -2 | -3 | -3 | 4.7* | -1

Source: PubChem BioAssay
